High-throughput results: PubChem BioAssay, National Center for Advancing Translational Sciences (NCATS)
TRHR PAM: allosterically enhances the human TRH receptor; TRHR cells, fluo-8 calcium fluorescence, EC20 TRH enhancement; enhancement, % at 2 µM; hit rate 0.66% among 360,000; P34981; in the data active = enhancement above about 30%
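TRHR-expressing cells loaded with fluo-8 calcium dye were read kinetically (ex 480/em 530) during compound addition, then stimulated with an EC20 of TRH (10 nM final). Enhancement of the Gq-mediated intracellular calcium response was scored.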
D1 antagonist: antagonists of human D1 dopamine receptor; P21728; activity change, negative = inhibition, % at 10 µM; HEK293 TREx D1 cells, calcium flux, dopamine EC80; active compounds read low; AID 504652; hit rate 3.2% among 360,000; in the data active = activity change below about -30%
Target sequence (P21728 whole entry, looked up): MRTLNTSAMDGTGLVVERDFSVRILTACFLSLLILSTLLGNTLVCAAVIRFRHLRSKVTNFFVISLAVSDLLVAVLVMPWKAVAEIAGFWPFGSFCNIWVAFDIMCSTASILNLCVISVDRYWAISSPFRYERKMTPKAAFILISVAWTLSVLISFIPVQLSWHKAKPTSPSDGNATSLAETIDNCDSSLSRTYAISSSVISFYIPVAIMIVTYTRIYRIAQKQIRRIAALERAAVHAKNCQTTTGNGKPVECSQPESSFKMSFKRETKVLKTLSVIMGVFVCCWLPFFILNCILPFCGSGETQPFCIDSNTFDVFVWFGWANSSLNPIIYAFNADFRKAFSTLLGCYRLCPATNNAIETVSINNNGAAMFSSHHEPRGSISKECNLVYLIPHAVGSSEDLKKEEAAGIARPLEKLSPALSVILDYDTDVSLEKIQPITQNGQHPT
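Tetracycline-induced HEK293 Trex D1 cells, force-coupled to calcium, dye-loaded; compounds added and read 180 s, then EC80 dopamine added and calcium flux tracked kinetically another 180 s.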
D1 ag: human D1 receptor agonism; hit rate 1% among 360,000; activation, % at 2 µM; P21728; HEK293 T-REx D1 cells, calcium flux, agonist mode
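Agonism was scored from calcium flux recorded over 180 s (1 read/s) after pintool compound addition, following a 10-cycle baseline. Cells were inducible force-coupled HEK293 TREx D1, plated overnight at 30 C and loaded with no-wash calcium dye.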
D1 potentiator: human D1 dopamine receptor positive modulation | P21728 | HEK293 TREx D1 cells, calcium flux, dopamine EC20 potentiation | potentiation, % at 10 µM | hit rate 0.036% among 360,000 | AID 504651; in the data active = potentiation above about 30%
TRHR agonist: activates the human TRH receptor; P34981; TRHR cells, calcium flux fluo-8, FDSS agonist mode; activation, % at 2 µM; hit rate 0.18% among 360,000; AID 493084
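Steps: seed TRHR cells overnight; add fluo-8 no-wash Ca dye, RT 30 min–1.5 h; record 10 s baseline; pin-transfer compounds; monitor fluorescence 1 cycle/s for the agonist window. Calcium increases flag candidate agonists.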
Each line names hits and unclear results; the compound was inactive in the other large screens; ! = not confirmed by another sample. Rows were chosen to be rich in hits. Some 4.6% of all compounds tested hit in one or more screens of this group. Cut-off read from the data, not from the text of the source, unless noted: active = activation above about 30%; inactive = the rest.

CCCCCN1CC(=O)N2Cc3[nH]c4ccccc4c3C[C@H]2C1=O	none
Cc1oc(-c2ccc(Cl)cc2)nc1CS(=O)CC(=O)NC1CCCCC1 (stereo not given)	none
CCOC(=O)c1ccc(NC=C2C(=O)OC3(CCCCC3)OC2=O)cc1	none
CSc1nc2cc(S(=O)(=O)N3CCOCC3)ccc2s1	none
CCN(CCO)Cc1csc2ccccc12	D1 antagonist -38
O=C1Cc2ccccc2Sc2ccccc21	none
COc1cc(C(=O)Nc2ccccc2N2CCN(S(C)(=O)=O)CC2)cc(OC)c1OC	none
O=c1[nH]cc(-c2ccccc2)c(=O)[nH]1	none
O=[N+]([O-])c1c(NCCO)cc(N2CCCCCC2)c2nonc12	D1 antagonist -43
O=S(=O)(c1ccc(S(=O)(=O)N2CCCC2)cc1)N1CCCCCC1	D1 antagonist -39
O=C(NCC1CCCO1)c1cccc(NC(=O)c2ccco2)c1 (stereo not given)	none
COc1ccc(CNC(=O)c2cccnc2Sc2ccc(Cl)cc2)cc1	none
CCOC(=O)Cn1c(=O)n(C2CCCCC2)c2nc(-c3cccc(F)c3)nc(C(N)=O)c21	none
Cc1ccccc1-c1nn2c(=O)cc(CN3CCN(S(=O)(=O)c4ccc(Cl)cc4)CC3)nc2s1	D1 antagonist -30
Cc1cc(Cl)ccc1OC(C)C(=O)Nc1ccc(S(=O)(=O)Nc2cnc3ccccc3n2)cc1 (stereo not given)	none
O=C(Nc1cccc(F)c1)C1CCN(C(=O)c2ccc(Cl)cc2)CC1	none
O=C(CCS(=O)(=O)c1ccc(Br)s1)Nc1c(F)cccc1F	none
O=C(O)c1ccc(N/N=C/C2=C(N3CCOCC3)C(=C\c3ccccc3)/CC2)cc1	D1 ag 83
CCN1CCN(c2ccc(S(=O)(=O)N3CCCCC3)cc2NC(=O)Cc2ccc(OC)cc2)CC1	D1 antagonist -31, D1 ag 44
CC1CC(C)CN(CCCSc2ccccc2)C1 (stereo not given)	TRHR PAM 31.9
CN(C)CCNc1nc2sc3c(c2c(=O)n1Cc1ccccc1)CCCCC3	D1 ag 65
Cc1ccc(-c2[nH]c3cc(C(=O)NCCCn4ccnc4)ccc3c(=O)c2O)cc1	D1 antagonist -57
COC(=O)c1cnc[nH]1	none
CCn1cc(C(=O)N(C)c2cc(C)ccc2OC)c2cc(OC)c(OC)cc2c1=O	none
COc1cccc(/C=N/Nc2ncnc3c2[nH]c2ccc(C)cc23)c1OC	D1 antagonist -34
O=S(=O)(NCc1ccc2c(c1)OCO2)c1cccc2cccnc12	D1 antagonist -52
COc1ccc(CNC(=O)C(C)N2CCN(S(=O)(=O)c3ccccc3F)CC2)cc1 (stereo not given)	none
Cc1cc(C)nc(N/N=C/C2=C(N3CCOCC3)C(=C\c3ccc(Cl)cc3)/CC2)n1	none
CCn1nc(C(=O)NNC(=O)COc2ccccc2C)c2ccccc2c1=O	none
O=C(Nc1cc(=O)[nH]c(=O)[nH]1)c1cccc(Br)c1	none
Oc1[nH]c2ccccc2c1N=Nc1ccccc1F	D1 ag 38.7
CNS(=O)(=O)c1cccc(C(=O)OCC(=O)c2cc(C)n(CC3CCCO3)c2C)c1 (stereo not given)	none
CCCNC(=O)c1ccc2c(=O)c(O)c(-c3ccc(OC)cc3)[nH]c2c1	D1 antagonist -35
O=C(Nc1ccccc1N1CCCC1)c1cccc(Cl)c1Cl	D1 antagonist -32
COc1ccc(NC(=S)NCc2ccccc2Cl)c(OC)c1	D1 antagonist -33
O=C(Nc1ccc(N2CCN(Cc3ccccc3)CC2)cc1)c1ccco1	D1 antagonist -30
CN(CC1COc2ccccc2O1)C(=S)NC1CCCCC1 (stereo not given)	none
CCOC(=O)c1sc(NC(=O)CCN2C(=O)c3cccc([N+](=O)[O-])c3C2=O)c(C(=O)OCC)c1C	D1 antagonist -33
CCOc1ccc(C2c3c(oc4ccccc4c3=O)C(=O)N2c2nnc(C)s2)cc1OC (stereo not given)	none
COc1ccc(C(C)NCCC(c2ccc(OC(C)C)cc2)c2ccccc2OC)cc1 (stereo not given)	D1 ag 38.4
COc1ccc(N2C(=O)CN=C2Nc2nc(C)cc(C)n2)cc1	none
Cc1c(Cl)cccc1NC(=O)N1CCC(CN2CCOCC2)CC1	D1 antagonist -71
COc1cnc(-c2ccccn2)nc1Sc1ccccc1Cl	D1 ag 32
O=C1CC(c2ccccc2)Sc2nc(-c3ccc(F)cc3)nn21 (stereo not given)	none
Cc1ccc(C(=O)N2CC=C(c3ccccc3)CC2)s1	none
CCC(=O)NC(c1ccc(Br)o1)c1cc(Cl)c2cccnc2c1O (stereo not given)	D1 ag 89, TRHR agonist 30
Nc1sc2c(c1C(=O)c1ccccc1)CCCC2	D1 antagonist -66
O=S(=O)(c1ccccc1)N1CCN=C1SCc1cccnc1	none
COc1ccccc1CNC(=O)c1ccc2c(c1)N(Cc1cc(C)ccc1C)C(=O)c1ccccc1S2	D1 antagonist -38
c1ccc(-n2ncc3c(NCCN4CCOCC4)ncnc32)cc1	TRHR PAM 33
Cc1cc(C)cc(C(=O)OCC(=O)N2CCCCCC2)c1	D1 antagonist -30
O=C(CCCCCn1c(=S)[nH]c2ccc(N3CCOCC3)cc2c1=O)NC1CCN(Cc2ccccc2)CC1	D1 antagonist -32
COc1cccc(N2CCN(C(=O)c3ccc(CS(=O)Cc4ccccc4Cl)o3)CC2)c1 (stereo not given)	none
CCN1CCN(Cc2oc(CO)cc(=O)c2O)CC1	none
Cc1ccc(C)c(N2CCN(C(=O)CCNS(=O)(=O)c3ccc4c(c3)oc(=O)n4C)CC2)c1	D1 antagonist -35
COc1cc(NC(=O)CCNS(=O)(=O)c2ccc3c(c2)CCN3C(=O)C2CC2)cc(OC)c1	TRHR PAM 45.5
Cc1ccccc1OCC(O)CN(CCO)Cc1ccccc1 (stereo not given)	D1 antagonist -47
O=C(CN1C(=O)NC2(CCCCCCC2)C1=O)Nc1ccc(Br)cc1	D1 antagonist -40.1
Cc1ccc(/C=C2/Sc3ccc(C(=O)N4CCN(C)CC4)cc3NC2=O)cc1	D1 antagonist -82
CCO[C@@H]1OC(C(=O)N2CCN(C)CC2)=C[C@H](C(C)(C)C)[C@H]1CCCO	TRHR PAM 35
N#Cc1nc(NCC(F)F)c2ncn(-c3cccc(Cl)c3)c2n1	D1 antagonist -49
Cc1ccc(NC(=O)N(Cc2cc3cc(C)cc(C)c3[nH]c2=O)CC2COCCO2)cc1 (stereo not given)	none
COC(=O)Cn1nc(C)c2ccccc2c1=O	none
CCc1ccc(Nc2ccc(C(N)=O)cc2[N+](=O)[O-])cc1	D1 antagonist -40
CCCn1c(NC(=O)C2CCN(C(=O)c3ccccc3C)CC2)nc2ccccc21	none
CCOC(=O)CSC1=C(C#N)C(c2ccccc2)C(C(C)=O)=C(C)N1 (stereo not given)	D1 antagonist -31
CC1(C)Cc2cccc(OCC(=O)OCC(=O)Nc3ccc(C(N)=O)cc3)c2O1	D1 antagonist -39
Cc1cc(C)nc(/N=C(\N)Nc2ccc(C(C)C)cc2)n1	D1 ag 35
